The campaign covered roughly 360,000 compounds. About 3,100 (0.86%) were called active. What follows is part of a selection rich in actives, with near analogues and random picks from the rest. A number with no mark means an inactive call.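 The calls were made as follows: active = at least 50% inhibition at 5 µM, scaled per plate between neutral and stimulator controls; inactive = the rest.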

A short description of the test: NF-kB reporter blockers in CF airway cells – cell-based, GFP fluorescence, uHTS, primary screen (AID 588850).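 Also: PAF is a Pseudomonas aeruginosa culture filtrate used as stimulus; plate controls were PAF-stimulated DMSO wells for no effect and unstimulated DMSO wells for full effect.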 The conditions noted are these: KKLEB NF-kB-GFP reporter, PAF-induced, GFP fluorescence overnight; at 5 µM; stronger effect = higher value.
Turning to `COc1ccc(CNc2ncnc3ccccc23)cc1`, the inhibition is 51.6% (active).
Turning to `OCCCNc1nccc(-c2cc(Nc3cccc(Cl)c3)ncn2)n1`, the inhibition was 84.5% (active).
Then `O=C(O)C1CCCN(CCC=C(c2ccccc2)c2ccccc2)C1` (stereo not given), with 9.2%.
On to `Cc1cc(=O)c2ccc(NC(=O)c3ccccc3)cc2[nH]1`, for which the inhibition is 3.1%.
`COc1cccc(CC(=NO)c2cccc(OC)c2)c1`: the inhibition was 11.3%.
To `Cc1ccc(C(O)c2ncc(-c3ccccc3F)[nH]2)cc1F` (stereo not given) belongs -1.5%; to `CCc1cc(-c2nnn(CCC3COCCO3)c2CC)ccc1-c1cn(Cc2ccc3ccccc3c2)nn1` (stereo not given), 19.3%.
In the case of `O=C(Nc1cccc2ccccc12)NC1CC1`, the inhibition is -3.5%.
For the molecule `O=C(NC1CCN(C(=S)NCc2ccco2)CC1)c1ccc(F)cc1`, the inhibition was -0.1%.
`CCOC(=O)c1c(C)oc2cc(Br)c(OCC(N)=O)cc12`: the inhibition is -3.8%.
On to `CC[N+]1(CC)CC2=Cc3ccccc3CC2C1` (stereo not given), for which the inhibition is -4%.
Then `O=S1(=O)CC(N2CCC(Cc3ccccc3)CC2)CN1Cc1ccccc1` (stereo not given), with -8.1%; and `CN(C)/C=C/c1c(C#N)c(=O)ncn1Cc1ccccc1`, with -10.4%.
Consider `Cc1cccc(CN2CCC(CNC(=O)Nc3ccc(F)c(Cl)c3)CC2)c1`, for which the inhibition is -7.6%.
Regarding `Cc1c(C)c2ccc(OCC(=O)N3CCN(c4cccc(Cl)c4)CC3)cc2oc1=O`, the inhibition was 63.5% (active).
Then `COc1cc(C(O)c2nc(-c3cccc(C(=O)O)c3)cs2)ccc1F` (stereo not given), with 12.4%.
As to `Cc1nc2ccccn2c(=O)c1NC(=O)c1ccc(Br)o1`, the inhibition is 11.6%.
As to `COc1ccc(CCNC(=O)CN(c2ccccc2)S(C)(=O)=O)cc1OC`, the inhibition was -0.3%.
On to `COc1ccc(CC(=O)N[C@@H]2c3cc(OC)c(OC)cc3C[C@H]2OCc2ccccc2)cc1`, for which the inhibition was -5.1%.
As to `COc1ccc(N2CCN(S(=O)(=O)CCNC(=O)C34CC5CC(CC(C5)C3)C4)CC2)cc1`, the inhibition was -0.5%.
In the case of `O=C(O)c1ccc2c(=O)n3c(nc2c1)/C(=C/c1ccc(Cl)c([N+](=O)[O-])c1)CC3`, the inhibition was -4%.
Turning to `COc1cccc(/C=N/Nc2cc(C)nc(-c3ccccc3O)n2)c1O`, the inhibition is 89.8% (active).
For `O=C(COC(=O)c1cccnc1Cl)Nc1ccc(S(=O)(=O)N2CCOCC2)cc1`, the inhibition is 5.3%.
Consider `CC(=O)NS(=O)(=O)c1ccccc1`, for which the inhibition was 10.6%.
Then `O=C(O)CCc1nc2cc(Cl)ccc2n(Cc2ccccc2)c1=O`, with 2.1%; and `C#CCN(C[C@@H]1[C@@H](OC(=O)NC2CC2)[C@@H](OC(=O)NC2CC2)Cn2c(=O)ccc(=O)n21)S(=O)(=O)c1ccc(C)cc1`, with 53.2% (active).
For the molecule `CCNC(=O)CC1C(=O)N(c2ccc(F)cc2)C(=O)N1Cc1cccs1` (stereo not given), the inhibition was -17.2%.
Turning to `Oc1cccc2ccc(/C=C/c3ccc(Br)s3)nc12`, the inhibition was 82.5% (active).
With `COc1ccc(C(C(=O)NCc2ccccc2)N(Cc2cccs2)C(=O)c2cnccn2)cc1` (stereo not given), the inhibition is -3.9%.
Then `CC(C)OC(=O)c1sc2nc3c(cc2c1N)C(=O)CCC3`, with -15%; and `Cc1cc(Br)ccc1NC(=O)CN(C)C(=O)CN1C(=O)NC2(CCCC2)C1=O`, with -8.9%; and `O=C1OC(Oc2ccc(Br)cc2)(c2ccccc2)c2ccccc21` (stereo not given), with 50.3% (active).
Take `O=C1CCC(Cc2ccccc2)N1` (stereo not given): the inhibition is 11.2%.
In the case of `O=C(Nc1cc(S(=O)(=O)N2CCCCC2)ccc1Cl)C1COc2ccccc2O1` (stereo not given), the inhibition was 24.5%.
Consider `Cc1ccc(C2CCN(C(=S)Nc3cccc(Cl)c3)C2)cc1` (stereo not given), for which the inhibition is 7.5%.
Then `Cc1cc(Br)cn2c(Cc3cccc(F)c3)c(-c3cccc(Br)c3)nc12`, with 47.6%; and `O=C(Cc1ccc(Cl)c(Cl)c1)Nc1ccc(SC(F)F)cc1`, with 60.8% (active).
In the case of `CC1Cn2c(nnc2-c2cccs2)S1` (stereo not given), the inhibition was 9.9%.
Regarding `Cc1ccc(NC(=O)NC(=O)CSc2nnc(-c3ccc(OC(F)F)cc3)n2N)c(C)c1`, the inhibition is -26.2%.
As to `Cc1cc(NCc2cccnc2)no1`, the inhibition was -9.7%.
For `O=C(CCc1ccc(O)cc1)NN=Cc1cc(Br)ccc1O`, the inhibition was -5%.
Consider `Nc1[nH][nH]c(=O)c1N=Nc1ccc2c(c1)OCO2`, for which the inhibition was -6.6%.
To `C=CCc1cc(S(=O)(=O)c2ccc(O)c(CC=C)c2)ccc1O` belongs 60.6% (active).
As to `S=c1[nH]c2ccccc2c2ccccc12`, the inhibition is -8.9%.
To `COc1ccc(N2CCN(C(=O)COc3ccc4c(C)cc(=O)oc4c3)CC2)cc1` belongs -21.4%; to `NC(=O)C[n+]1cccc(C(N)=O)c1`, 0.4%; to `O=C(CSc1nc(C2CC2)nc2ccccc12)Nc1cccc(O)c1`, 50.1% (active).
Turning to `Cc1nnc(NC(=O)CSc2nc(C3CCCCC3)nc3ccccc23)s1`, the inhibition was 22.6%.
As to `CC1=C(C)CC(C(=O)NNC(=O)c2ccccc2O)C(C(=O)O)C1` (stereo not given), the inhibition was -2.9%.
In the case of `COc1ccc(-c2cc(C3CCN(c4ncccc4[N+](=O)[O-])CC3)[nH]n2)cc1`, the inhibition was 18.1%.
`Cc1cccc(C)c1NC(=S)N(Cc1cccnc1)Cc1ccccc1Cl`: the inhibition is -1.1%.
In the case of `CCCCN(C)c1ccc([N+](=O)[O-])cc1`, the inhibition is -12.3%.
Then `Cc1ccc([C@H]2C[C@H](O)[C@@H](n3cc(COC(=O)c4ccccc4)nn3)CN2C(=O)C2CCCCC2)cc1`, with 1.3%; and `CCCc1nc2c(c(=O)c3ccccc3n2C)c(=O)n1C1CCCCCC1`, with 55.9% (active); and `Cc1ccc(S(=O)(=O)N/N=C(\c2ccccc2)C2CC2)cc1`, with 14.8%.
For the molecule `Cc1cccc(CS(=O)(=O)c2ncc(Cl)c(C(=O)Nc3ccc(F)cc3)n2)c1`, the inhibition is 81.7% (active).
Then `CC(C[N+](C)(C)C)OC(N)=O` (stereo not given), with 3.2%; and `CCNc1nc(N)nc(Oc2ccc(OCC)nn2)n1`, with -19.3%.
For the molecule `Cc1ccc(Cn2c(C)c(C(=O)NCc3ccccc3C(F)(F)F)sc2=O)cc1`, the inhibition is -26.2%.
To `CC(=O)c1cccc(-c2cnc3c(NC=O)cc(-c4cccc(C(=O)N(C)C)c4)cn23)c1` belongs 0.7%.

The record behind these values is PubChem BioAssay AID588850 (Sanford-Burnham Center for Chemical Genomics, 2011).
